Results taken from the supplement of paper PMC11219838.
Values without a mark were called inactive.

The compounds below were run on Meloidogyne hapla J2 (assay: proportion of mobile M. hapla J2 relative to DMSO control (fraction of DMSO control); higher = more viable, less nematicidal, active = 0.7 or less). Settings: 60 µM; 5 days; temperature: 20 °C.
How it was run: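 Two biological replicates were run and averaged, each on 96-well plates in which about 25 M. hapla J2 sat in distilled water per well. Compound was pinned in to give 60 µM final and 0.6% v/v DMSO, and the sealed plates were shaken at 200 rpm and 20 °C for 5 days before 2 µL 1 M NaOH was added. Mobility was scored microscopically and divided by the mean from the plate's DMSO-only wells, of which there were eight.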

Row | Structure (SMILES) | proportion of mobile M. hapla J2
1 | Brc1ccc(OCc2nc(-c3cccnc3)no2)cc1 | 0.955
2 | CCn1c(SCc2ccc(OC)cc2)nnc1-c1ccco1 | 0.611 (active)
3 | Ic1ccc(-c2nc(-c3cccnc3)no2)cc1 | 1.02
4 | CCCCC(=O)Nc1ccccc1-c1nc(-c2ccccn2)no1 | 1.06
5 | CC(Oc1ccccc1)c1nc(-c2cccnc2)no1 (stereo not drawn) | 1.06
6 | Cc1ccccc1CSc1nnc(-c2ccncc2)o1 | 0.754
7 | Cc1cc(C)c(NC(=O)CSc2nnc(-c3ccc(Br)cc3)o2)c(C)c1 | 1
8 | FC(F)(F)c1cccc(-c2noc(-c3ccccc3Cl)n2)c1 | 1.04
9 | O=C(CSc1nnc(-c2cc3ccccc3o2)o1)NC1CC1 | 0.928
10 | Cc1ccc(CSc2nnc(-c3ccco3)o2)c(C)c1 | 0.687 (active)
11 | Clc1ccc(-c2noc(COc3ccccc3Cl)n2)cc1 | 0.891
12 | CCCOc1ccc(-c2nc(-c3ccncc3)no2)cc1 | 0.85
13 | CC(C)(C)NC(=O)CSc1nnc(-c2ccc(C(C)(C)C)cc2)o1 | 1.02
14 | Brc1cccc(-c2nc(-c3ccccc3)no2)c1 | 1.02
15 | FC(F)(F)c1ccc(-c2noc(-c3ccccc3Cl)n2)cc1 | 1.04
16 | COc1ccccc1NC(=O)CSc1nnc(-c2ccc(Cl)cc2)o1 | 0.902
17 | O=C(CSc1nnc(-c2cccnc2)o1)c1ccc2ccccc2c1 | 0.74
18 | CCn1c(SCc2nc(-c3cccs3)no2)nnc1-c1ccco1 | 0.813
19 | Clc1ccc(-c2nc(-c3cccnc3)no2)c(Cl)c1 | 1.04

Row | Structure (SMILES) | proportion of mobile M. hapla J2
20 | COc1ccccc1-c1noc(-c2ccc(C(C)(C)C)cc2)n1 | 1.03
21 | COc1ccc(-c2nnc(SCC(=O)c3ccc(C)o3)o2)cc1 | 1
22 | Cc1ccc(-c2noc(CSc3nc4ccccc4[nH]3)n2)cc1 | 1.05
23 | Clc1ccc(-c2noc(COc3ccc4c(c3)OCO4)n2)cc1 | 0.899
24 | COc1ccc(-c2noc(-c3ccccc3Br)n2)cc1 | 0.765
25 | COc1nc(-c2ccc(C)cc2)ccc1-c1noc(C)n1 | 0.9
26 | CCc1ccc(OCc2nc(-c3ccc(Cl)cc3)no2)cc1 | 1.03
27 | Cc1cccc(OC(C)c2nc(-c3cccnc3)no2)c1 (stereo not drawn) | 0.994
28 | Clc1ccc(OCc2nc(-c3ccncc3)no2)cc1 | 0.749
29 | Cc1nnc(CSc2nnc(-c3ccc(Cl)cc3)o2)o1 | 0.926
30 | O=C(CSc1nnc(-c2ccccc2)o1)Nc1ccc(Br)cc1F | 0.992
31 | CCCc1ccc(-c2nc(-c3ccc(F)cc3)no2)cc1 | 1.01
32 | CCOc1ccc(-c2nc(-c3ccc(Cl)cc3)no2)cc1 | 1
33 | Cc1cc(OCc2nc(-c3ccccc3)no2)ccc1Cl | 0.844
34 | COc1ccc(CC(=O)Nc2ccc(-c3noc(COc4cccc(C)c4C)n3)cc2)cc1 | 0.88
35 | Cn1cc(C(=O)CSc2nnc(-c3cccc(Cl)c3)o2)c2ccccc21 | 0.999
36 | Brc1ccc(-c2noc(-c3ccco3)n2)o1 | 0.801
37 | CCOc1ccccc1-c1nc(-c2ccc(NC(=O)Cc3ccccc3OC)cc2)no1 | 1.04
38 | COc1ccc(-c2noc(COc3ccc4c(c3)CCCC4)n2)cc1 | 0.959
